High-throughput results (PubChem BioAssay)
Pol eta inh-1 – inhibitors of human DNA polymerase eta; Q9Y253; recombinant Pol eta, fluorescent DNA replication assay; Potency, µM (titrated, usually from 114 µM), for inactives: at the top dose activity change, negative = inhibition, most hits filed as inhibitors; 390,000 compounds, 1.2% hits; AID 588591; further: potency means the concentration at half of the fitted maximal effect; on the % scale 0 is the no-effect control and ±100 the full control effect
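Pol eta at 10 nM preincubated with compounds 15 min at room temperature; reaction started with fluorescent substrate (50 nM final) and read kinetically at 0 and 10 min.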
FEN1 inh – inhibitors of human flap endonuclease 1 | P39748 | Recombinant FEN1 flap cleavage, fluorescence, 15 min | Potency, µM (series often up to 114 µM), for inactives: top-dose activity change, negative = inhibition, actives largely listed as inhibitors | 390,000 compounds, 0.35% hits | AID 588795; further: potency means the concentration at half of the fitted maximal effect; on the % scale 0 is the no-effect control and ±100 the full control effect; nearly all actives have a fitted effect of over 65% in size
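Steps: FEN1 (10 nM) dispensed; compound added by pin tool; 15 min at room temperature; substrate added to 50 nM final; reads at 0 min and 15 min; data normalized and fitted (four-parameter Hill).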
Pol kappa inh-1 – DNA polymerase kappa (human) inhibition; Q9UBT6; purified Pol kappa, fluorescent DNA synthesis assay, 10 min; Potency, µM (highest dose often 107 µM), for the others: at the highest dose activity, negative = inhibition, hits mostly inhibitors; 400,000 compounds, 0.53% hits; further: potency means the concentration at half of the fitted maximal effect; on the % scale 0 is the no-effect control and ±100 the full control effect
Target sequence (Q9UBT6 whole entry, looked up): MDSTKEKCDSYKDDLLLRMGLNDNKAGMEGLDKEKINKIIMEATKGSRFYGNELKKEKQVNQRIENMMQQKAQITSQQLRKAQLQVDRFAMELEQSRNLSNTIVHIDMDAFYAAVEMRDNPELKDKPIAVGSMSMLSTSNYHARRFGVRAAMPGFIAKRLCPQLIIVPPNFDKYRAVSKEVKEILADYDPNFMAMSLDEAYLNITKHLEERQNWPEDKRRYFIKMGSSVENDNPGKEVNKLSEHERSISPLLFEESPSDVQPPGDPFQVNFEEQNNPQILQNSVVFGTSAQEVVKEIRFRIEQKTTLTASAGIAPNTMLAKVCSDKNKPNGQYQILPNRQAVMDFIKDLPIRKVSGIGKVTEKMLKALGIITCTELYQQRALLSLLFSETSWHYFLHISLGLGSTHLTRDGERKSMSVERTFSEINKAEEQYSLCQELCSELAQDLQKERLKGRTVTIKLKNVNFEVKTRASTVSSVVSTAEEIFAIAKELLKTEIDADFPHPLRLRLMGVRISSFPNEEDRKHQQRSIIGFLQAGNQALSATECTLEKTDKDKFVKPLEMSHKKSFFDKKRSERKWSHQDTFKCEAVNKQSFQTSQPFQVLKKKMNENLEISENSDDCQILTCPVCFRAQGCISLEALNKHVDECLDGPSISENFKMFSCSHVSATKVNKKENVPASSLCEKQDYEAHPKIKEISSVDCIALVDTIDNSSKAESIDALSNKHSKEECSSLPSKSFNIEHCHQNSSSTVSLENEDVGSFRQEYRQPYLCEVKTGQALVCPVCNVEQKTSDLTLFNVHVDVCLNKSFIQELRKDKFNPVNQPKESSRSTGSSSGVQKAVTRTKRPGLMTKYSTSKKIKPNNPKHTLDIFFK
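50 nM final substrate added after 15 min RT preincubation of 10 nM Pol kappa with compound; fluorescence read at 0 and 10 min.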
Pol iota inh – inhibitors of human DNA polymerase iota. Pol iota fluorescent replication assay, 10 min. 390,000 compounds, 1% hits. Potency, µM (highest dose often 115 µM), for inactives: at the highest dose activity, negative = inhibition, most hits filed as inhibitors; further: potency means the concentration at half of the fitted maximal effect
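Fluorescent replication assay read twice, at 0 min and 10 min after adding 50 nM (final) substrate. Enzyme (10 nM) and compounds were first incubated 15 min at room temperature; enzyme-free buffer wells were negative controls.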
WRN helicase inh – inhibitors of human WRN helicase | 360,000 compounds, 0.46% hits | WRN helicase unwinding, fluorescent forked duplex, kinetic | Q14191 | Potency, µM (highest dose often 114 µM), without a hit: top-dose activity change, negative = inhibition, most hits filed as inhibitors; further: potency means the concentration at half of the fitted maximal effect; on the % scale 0 is the no-effect control and ±100 the full control effect; nearly all actives have a fitted effect of over 55% in size
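Primary qHTS, 1536-well format. 20 nM WRN + compound, 15 min RT; start with 100 nM forked fluorophore/quencher duplex, 2 mM ATP (final); kinetic read ex 525/em 598 nm.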
POLB inh – DNA polymerase beta (human) inhibition | P06746 | Pol beta primer extension/strand displacement, fluorescence kinetic | Potency, µM (doses to about 114 µM), for inactives: at the top dose activity change, negative = inhibition, hits mostly inhibitors | 340,000 compounds, 1.3% hits | AID 485314; further: potency means the concentration at half of the fitted maximal effect; on the % scale 0 is the no-effect control and ±100 the full control effect
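10 nM enzyme + cpd, 15 min RT; start with substrate 50 nM final; read 0 min and after 10 min RT. Corrected, normalized data; 4-parameter Hill curve fit.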
GALK confirm – confirmation of human galactokinase (GALK) inhibitors | shares compounds with Pol eta inh-1 | purified GALK, Kinase-Glo ATP depletion luminescence | Potency, µM (top dose mostly 115 µM), for inactives: top-dose activity, negative = inhibition, hits mostly inhibitors | 150 compounds, 70% hits | AID 2015
Redox cycling – redox cycling activity in phenol red-HRP assay; shares compounds with Pol eta inh-1; Potency, µM (doses to about 115 µM), inactives show at the top dose activity change, negative = H2O2 signal, actives largely listed as inhibitors; 150 compounds, 40% hits; AID 2035; Phenol red-HRP H2O2 redox cycling, absorbance 600 nm
HEK293 tox – reduces HEK-293 cell viability in GALK counter-screen | shares compounds with Pol eta inh-1 | HEK-293 viability, ATP luminescence (CellTiter-Glo), 24/48 h | Potency, µM (doses to about 46.1 µM), inactives show top-dose activity change, negative = cytotoxicity, most hits filed as inhibitors | 170 compounds, 10% hits | AID 2547; further: potency means the concentration at half of the fitted maximal effect; on the % scale 0 is the no-effect control and ±100 the full control effect
Pol kappa inh-2 – Pol kappa (human) inhibition, cherry-pick confirmation. shares compounds with Pol eta inh-1. AID 720501. purified Pol-kappa, fluorescent strand-displacement substrate. 920 compounds, 76% hits. Potency, µM, most hits filed as inhibitors; further: potency means the concentration at half of the fitted maximal effect
Pol eta inh-2 – Pol eta (human) inhibition, cherry-pick confirmation; 2,600 compounds, 64% hits; Potency, µM, actives largely listed as inhibitors; AID 720502; Pol eta primer extension, TAMRA/BHQ fluorescence, 10 min; shares compounds with Pol eta inh-1; further: potency means the concentration at half of the fitted maximal effect
Active calls of the source: *; u = inconclusive; x = not tested or not shown; [ ] = another dose, or the depositor's remark. The list is not random: actives were taken first. Their share in the collection is about 2.4%. The call rests on the fitted dose curve; in most records, active means well fitted curve in the direction sought with a large enough effect; inconclusive means small, poorly fitted or top-dose-only effect, or another doubt; inactive means no such curve, though single readings can be large; an effect the other way counts as inactive or inconclusive.

SMILES | Pol eta inh-1 | FEN1 inh | Pol kappa inh-1 | Pol iota inh | WRN helicase inh | POLB inh | Pol eta inh-2 | others
CCC1CCCCN1C(=O)c1nn(-c2ccc(C)cc2)c(=O)c2c1c1ccccc1n2C (stereo not drawn) | x | 10% | -10% | 26% | x | -8% | x
CCc1ccc(-c2nn(CC(=O)NCc3ccccc3)c3c2cnc2ccc(C)cc23)cc1 | 5% | -4% | 17% | -11% | x | -3% | x
N=C1/C(=C\c2coc3ccccc3c2=O)C(=O)N=C2SC=CN12 | 40µM* | u | u | -3% | -21%[57.1 µM] | u | u
Cc1ccc(S(=O)c2ccc([N+](=O)[O-])c3nonc23)cc1 (stereo not drawn) | 14µM* | x | x | x | 79µM* | x | 34* | Pol kappa inh-2=u
O=C(C[n+]1cccc2cc(Cl)ccc21)c1cccc([N+](=O)[O-])c1 | x | -21% | -4% | 1% | x | x | x
O[C@@H]1CO[C@H]2[C@@H]1OC[C@@H]2O | x | x | 4%[19.4 µM] | x | x | x | x
COc1ccc(/C=C/c2nccc3ccccc23)cc1OC | x | -19% | 0% | 17% | x | x | x
O=C(NNC(=O)c1ccccc1C(=O)O)c1cc2ccccc2o1 | 0% | -14% | -8% | u | -10% | 1% | x | GALK confirm=33µM*;Redox cycling=0%;HEK293 tox=2%
Cc1cncc(C(=O)O)[n+]1[O-] | x | x | 3%[19.4 µM] | x | x | x | x
O=C(Nc1sc2c(c1C(=O)O)CCC2)C(=O)N1CCOCC1 | 20µM* | 9% | -7% | u | -22% | u | u
Cc1ccc(OCC(=O)N/N=C/c2cccn2C)cc1C | -7% | 3% | -11% | 2% | -17% | -2% | x
Cc1ccc(Cl)cc1NC(=O)c1ccc(NC(=O)N2CCSc3ncccc32)cc1 | -9% | -14% | -23% | 10% | x | -1% | x
O=C1NC(=S)S/C1=C\c1ccc(SCc2ccccc2)o1 | 18µM* | 79µM* | 25µM* | 7.9µM* | u | 14µM* | u
CCCCc1nn2c(=O)cc(COC(=O)c3cccc(NC(=O)CCc4ccccc4)c3)nc2s1 | 2% | 6% | 3%[60.1 µM] | 2% | x | 0% | x
O=C(O)c1cccc(-n2cccc2/C=C2/NC(=O)N(Cc3ccccc3F)C2=O)c1 | 20µM* | -2% | u | 32µM* | -10%[11.6 µM] | 10µM* | u
CCOc1ccc(S(=O)(=O)NCc2cccnc2)cc1NC(=O)c1ccccc1 | -18% | -3% | 5% | 17% | 0% | x | x
CN(C(=O)Cn1nnc(-c2ccc(S(C)(=O)=O)cc2)n1)c1ccccc1 | -8% | -14% | 7% | -5% | x | 14% | x
CCN(CC)Cc1c(O)c(Cl)cc2c(C)cc(=O)oc12 | 20µM* | -7% | 89µM* | u | -9%[11.6 µM] | 10µM* | u
O/N=C(/C[n+]1csc2ccccc21)c1ccccc1 | x | u | -1% | 10% | x | x | x
CN1/C(=C\C=C(C#N)C#N)C(C)(C)c2ccccc21 | u | 12% | 1% | 0% | -9% | -13% | x
Cc1ccnc(NS(=O)(=O)c2ccc(NC(=O)Cc3ccc(F)cc3)cc2)n1 | 5% | -3% | 7% | 5% | 2% | 6% | x
C#Cc1ccc([C@H]2C=C(C(=O)OCC=C)O[C@@H](OCCCCO)C2)cc1 | 32µM* | -16% | u | 56µM* | -14%[11.6 µM] | x | 67*
Oc1c(Br)cc(Br)c(/C=N/n2c(-c3ccccc3)n[nH]c2=S)c1Br | 35µM* | u | u | 28µM* | u | u | u | Pol kappa inh-2=u
CCOc1cccc(=O)c2c(C)n(-c3ccc(C(=O)O)cc3)c(C)c12 | 28µM* | u | u | u | u | 22µM* | 27*
CON=C(C(=O)NC1C(=O)N2C(C(=O)O)=C(CSc3nc(=O)c(=O)[nH]n3C)CSC12)c1csc(N)n1 (stereo not drawn) | 32µM* | -22% | 40µM* | u | -27% | x | 30* | Pol kappa inh-2=21*
SMILES | Pol eta inh-1 | FEN1 inh | Pol kappa inh-1 | Pol iota inh | WRN helicase inh | POLB inh | Pol eta inh-2 | others
CC(C)C[C@H](NC(=O)[C@H](CC(C)C)NC(=O)[C@@H](Cc1c[nH]c2ccccc12)NC(=O)[C@H](Cc1ccccc1)NC(=O)[C@@H](Cc1c[nH]c2ccccc12)NC(=O)[C@H](CCC(N)=O)NC(=O)[C@H](CCC(N)=O)NC(=O)[C@@H]1CCCN1C(=O)[C@H](CCCCN)NC(=O)[C@@H]1CCCN1C(=O)[C@@H](CCCNC(=N)N)NC(=O)[C@@H]1CCCN1C(=O)CNC(=O)[C@H](CC(C)C)NC(=O)[C@H](CC(C)C)NC(=O)[C@H](Cc1ccc(O)cc1)NC(=O)CNC(=O)[C@H](C)NC(=O)[C@H](CO)NC(=O)[C@H](CC(N)=O)NC(=O)[C@H](CC(C)C)NC(=O)[C@@H](NC(=O)[C@H](Cc1c[nH]c2ccccc12)NC(=O)CN)[C@@H](C)O)C(N)=O | x | x | 12%[60.1 µM] | x | x | x | x
Cc1ccc(N2CC(NC(=O)Cc3ccc(F)cc3)CC2=O)cc1C (stereo not drawn) | -18% | 3% | 0%[60.1 µM] | 27% | x | -4% | x
C#Cc1ccc([C@H]2C=C(C(=O)O)O[C@@H](OCCCCO)C2)cc1 | 20µM* | 8% | u | 50µM* | -21% | x | x | Pol kappa inh-2=u
CCCN1C(=O)/C(=C\C=C2/Sc3ccccc3N2CC)SC1=S | x | x | x | x | x | -3% | x
Cc1ccc(-c2ccc(/C=N\NC(=O)c3cc4c(ccc5ccccc54)o3)o2)cc1[N+](=O)[O-] | u | -11% | 0% | 1% | -16% | u | x
CCOC(=O)c1c(S(=O)(=O)N2CCC(C(=O)NCc3cccc(OC)c3)CC2)c(C)n(C)c1C | -20% | 0% | -7%[60.1 µM] | 11% | x | -1% | x
CCCSC1=N/C(=C\c2ccc([N+](=O)[O-])o2)C(=O)S1 | u | 35µM* | 20µM* | u | 22µM* | 2.8µM* | 76*
COc1cc(/C=C2\SC(=O)NC2=O)ccc1Oc1ccc([N+](=O)[O-])cc1[N+](=O)[O-] | 50µM* | u | u | u | -35% | 89µM* | u
CCc1sc(/C=C(/C#N)C(N)=S)cc1[N+](=O)[O-] | 20µM* | -16% | -21% | u | u | u | 43*
C=C[C@@H]1[C@@H](C)[C@H](C)C(=O)C([C@H](O)C(C)C)[C@@H]1C (stereo partly drawn) | x | -13% | 8% | -29% | x | x | x
